High-throughput results deposited in PubChem BioAssay by National Center for Advancing Translational Sciences (NCATS).
PLK1 PBD block – qHTS for Inhibitors of PLK1-PDB (polo-like kinase 1 - polo-box domain): Primary Screen | Potency, µM, without a hit: max response, negative = inhibition, actives largely listed as inhibitors | Plk1 PBD binding of FITC phosphopeptide, fluorescence polarization | actives 2.8% (n = 360,000) | Serine/threonine-protein kinase PLK1 (Homo sapiens), P53350 | AID 720504, 2013; also: series mostly up to about 57 µM; % is scaled to controls: 0 for no effect and ±100 for the full control effect; nearly all actives have a fitted effect of over 65% in size
VDR inhibitor – Inhibitors of the vitamin D receptor (VDR): qHTS | Vitamin D3 receptor (Homo sapiens), P11473 | VDR-SRC2-3 peptide fluorescence polarization, 2 h | Potency, µM, for the others: max response, negative = inhibition, most hits filed as inhibitors | actives 0.93% (n = 400,000) | AID 504847, 2011; also: % is scaled to controls: 0 for no effect and ±100 for the full control effect
Target sequence (P11473 whole entry, looked up): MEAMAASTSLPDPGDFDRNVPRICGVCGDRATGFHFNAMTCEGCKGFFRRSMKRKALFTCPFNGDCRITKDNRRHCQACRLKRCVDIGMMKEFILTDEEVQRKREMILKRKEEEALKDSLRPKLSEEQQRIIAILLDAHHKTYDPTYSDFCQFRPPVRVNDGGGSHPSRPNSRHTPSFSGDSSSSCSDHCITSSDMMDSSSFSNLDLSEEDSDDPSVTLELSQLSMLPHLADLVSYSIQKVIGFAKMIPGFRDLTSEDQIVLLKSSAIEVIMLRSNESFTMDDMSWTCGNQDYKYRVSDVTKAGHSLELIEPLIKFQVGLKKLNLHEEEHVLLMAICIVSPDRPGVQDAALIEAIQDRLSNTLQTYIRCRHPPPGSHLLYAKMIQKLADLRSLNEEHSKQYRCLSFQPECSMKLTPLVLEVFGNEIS
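Measured by FP: displacement of SRC2-3 coactivator peptide from VDR by library compounds, following a two-hour ambient incubation.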
BAZ2B inh – qHTS Assay for Inhibitors of BAZ2B | Bromodomain adjacent to zinc finger domain protein 2B (Homo sapiens), Q9UIF8 | AlphaScreen BAZ2B-H3K14Ac peptide displacement | Potency, µM (top dose mostly 114 µM), for the others: at the highest dose activity change, negative = inhibition, hits mostly inhibitors | actives 4.4% (n = 360,000); also: % is scaled to controls: 0 for no effect and ±100 for the full control effect; nearly all actives have a fitted effect of over 60% in size
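Compounds, titrated to a top concentration of 110 uM, were incubated 30 min at room temperature with preformed BAZ2B/acetyl-K14 H3 peptide complex (50 nM each). Proximity signal was measured by AlphaScreen after 20 min with beads.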
JMJD2A Tudor inh – qHTS Assay for Inhibitors of JMJD2A-Tudor Domain. Lysine-specific demethylase 4A (Homo sapiens), O75164. AlphaScreen JMJD2A-Tudor / H3K4me3 peptide binding. Potency, µM (doses to about 114 µM), for inactives: at the highest dose activity change, negative = inhibition, actives largely listed as inhibitors. actives 4.4% (n = 390,000). AID 504339, 2011; also: % is scaled to controls: 0 for no effect and ±100 for the full control effect; nearly all actives have a fitted effect of over 50% in size
HP1b chromo inh – HTS for Inhibitors of HP1-beta Chromodomain Interactions with Methylated Histone Tails; Chromobox protein homolog 1 (Homo sapiens), P83916; AlphaScreen HP1-beta / biotin-H3K9me3 peptide binding; Potency, µM (highest dose often 114 µM), without a hit: at the top dose activity change, negative = inhibition, actives largely listed as inhibitors; actives 0.56% (n = 390,000); also: nearly all actives have a fitted effect of over 70% in size
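Compound inhibition of the preformed complex between 50 nM HP1-beta and 50 nM biotinylated H3K9me3 peptide was read by AlphaScreen. Buffer was PBS pH 7.4 with 0.01% Tween-20. Incubations ran 30 min at room temperature, with 10 ug/mL donor/acceptor beads.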
G9a inh – qHTS Assay for Inhibitors of Histone Lysine Methyltransferase G9a; Histone-lysine N-methyltransferase EHMT2 (Homo sapiens), Q96KQ7; G9a H3K9 monomethylation, AlphaScreen, 2 h; Potency, µM (top dose mostly 102 µM), inactives show at the top dose activity, negative = inhibition, usual class: inhibitors; actives 8.8% (n = 350,000); also: % is scaled to controls: 0 for no effect and ±100 for the full control effect; nearly all actives have a fitted effect of over 75% in size
Target sequence (Q96KQ7 913-1193 limits assumed): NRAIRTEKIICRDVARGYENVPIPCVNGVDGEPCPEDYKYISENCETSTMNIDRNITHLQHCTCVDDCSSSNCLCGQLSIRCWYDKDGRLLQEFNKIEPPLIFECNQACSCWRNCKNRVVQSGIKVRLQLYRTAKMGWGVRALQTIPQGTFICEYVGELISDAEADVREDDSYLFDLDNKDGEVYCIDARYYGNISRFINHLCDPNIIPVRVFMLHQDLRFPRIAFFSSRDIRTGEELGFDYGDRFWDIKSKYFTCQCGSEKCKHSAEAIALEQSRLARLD
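Quantitative HTS format: methyltransferase activity on a biotin-tagged H3K9 peptide is measured by AlphaScreen, using a rabbit anti-monomethyl-H3K9 antibody with streptavidin donor and anti-IgG acceptor beads. Final levels are 20 nM enzyme, 500 nM peptide, 20 uM SAM; 2 h RT.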
An asterisk follows results filed as active; ? = inconclusive; · = not tested or not shown; [ ] = dose if it differs, or a comment. Compounds with a hit are over-represented: about 11% of the library has one in this group of screens. Calls follow the shape of the dose curve; as a rule, active = well fitted curve in the direction sought with a large enough effect; inconclusive = small, poorly fitted or top-dose-only effect, or another doubt; inactive = no such curve, though single readings can be large; an effect the other way counts as inactive or inconclusive. Potency is read from the fitted curve at half-maximal effect.

SMILES | PLK1 PBD block | VDR inhibitor | BAZ2B inh | JMJD2A Tudor inh | HP1b chromo inh | G9a inh
Cc1coc2c1c(C)cc1oc(=O)c(CC(=O)N[C@@H](CC(C)C)C(=O)O)c(C)c12 | -14% | 31% | 2% | -29% | 18% | 50µM*
COc1cccc(-c2nnc(SCC(N)=O)n2-c2ccc(Cl)cc2)c1 | -4% | 11% | -7% | -11% | 24% | 28µM*
CC1(C)CC(=O)C(CC2=C(O)CC(C)(C)CC2=O)=C(O)C1 | -10% | -17% | 7% | -16% | 40% | 4.5µM*
COc1ccc(-c2ccc(F)cc2)cc1C1C2C=CCC(C)C2C(=O)N1Cc1ccccc1 (stereo not given) | · | 23% | · | -19% | 20% | ·
CC1(NC(=O)CCNC(=O)c2ccc(C(C)(C)C)cc2)CCS(=O)(=O)C1 (stereo not given) | -2% | -12% | -5% | -5% | 44% | ?
CCn1c(-c2cc(-c3cc(C)ccc3C)nc3ccccc23)n[nH]c1=S | -9% | ? | ? | 56µM* | 15% | 28µM*
Cc1ccc(NC(=O)c2cccnc2)cc1S(=O)(=O)N1CCOCC1 | -2% | -10% | -6% | -16% | 33% | 50µM*
Nc1ncnc2oc(-c3ccco3)c(-c3ccco3)c12 | ? | -16% | 56µM* | 56µM* | -33% | 5.6µM*
COc1ccc(NC(=O)c2cc(CN3C(=O)c4ccccc4C3=O)ccc2OC)cn1 | 27µM* | -12% | ? | -7%[11.4 µM] | -1% | ?
CCN(c1ccccc1)S(=O)(=O)c1cc(Br)cc2c1N(C(=O)C1CC1)CC2 | · | 5% | -2% | -14% | 13% | -30%[59 µM]
O=C1C=C(c2ccc3ncccc3c2)C[C@@H](c2ccc3c(c2)OCO3)C1 | 2% | -5% | ? | ? | 11% | 3%[2.33 µM]
Cc1ccc(OCC(=O)OCC(=O)N2c3ccccc3CC2C)cc1C (stereo not given) | -4% | 0% | 14% | 13% | 45% | 27%[12.7 µM]
O=C(CN1C(=O)NC2(CCCCC2)C1=O)Oc1ccc2ccc(=O)oc2c1 | -9% | 8% | -3% | -5% | 73% | -4%[12.7 µM]
Nc1cccc2c1C(=O)N(C(=O)c1cccc(S(=O)(=O)N3CCCC3)c1)C2=O | 4.2µM* | -19% | 2% | -8% | 69% | ?
Cc1ccc(N2CCN(c3ccc(C)cc3)C2c2ccncc2)cc1 | -19% | -19% | -77% | -33%[11.4 µM] | ? | 35µM*
COc1cc(OC)c2c(O)c3c(c(-c4c5c(c(O)c6c(OC)cc(OC)cc46)CO[C@@H](C)[C@H]5O)c2c1)[C@H](O)[C@H](C)OC3 | 21µM* | 3% | 45µM* | 50µM* | ? | 9%[12.7 µM]
CCOc1ccccc1-c1nnc(SCC(=O)NC2CC3CCC2C3)n1CC (stereo not given) | -10% | 8% | 10% | -12% | 37% | 45µM*
O=C(CCNC(=O)c1ccc(Br)cc1)Nc1cccc(S(=O)(=O)N2CCCCCC2)c1 | -4% | -19% | -6% | -28% | 3% | ?
CN(C)Cc1nc2ccccc2c(=O)n1CC#N | -8% | -5% | -27% | -6% | 16% | -29%
COc1cc(/C=C/c2nc(C#N)c(NC(C)c3ccccc3)o2)cc(OC)c1OC (stereo not given) | · | -4% | -26% | -11% | 3% | -36%[59 µM]
CCC(Oc1ccc2c(c1)C(=O)CC(C)(C)O2)C(=O)NCCN1CCCCCC1 (stereo not given) | -21% | -8% | ? | 45µM* | ? | 13µM*
CCOc1ccc(CNS(=O)(=O)c2c(C)nc3sccn3c2=O)cc1OC | -4% | -2% | 5% | -24% | 23% | 21%
O=C1c2ccccc2[C@@H]2C[C@@H](O)[C@H](Nc3cccc(C(F)(F)F)c3)CCN12 | -2% | -2% | · | -7% | 14% | ·
CCOC(=O)c1nc(N)c(C(=O)OCC)[nH]1 | 11µM* | -11% | 4% | -21%[11.4 µM] | -9% | 25%[59 µM]
Clc1cccc(OCCCn2ccnc2)c1 | -1% | -11% | -8% | -9% | 11% | ·
SMILES | PLK1 PBD block | VDR inhibitor | BAZ2B inh | JMJD2A Tudor inh | HP1b chromo inh | G9a inh
O=C(c1cc2cc(F)ccc2[nH]1)N1CCN(c2cccc(Cl)c2)CC1 | 3% | 13% | -17% | -23% | 12% | 23%
Cc1ccc(Cl)cc1N1CCN(C(=O)CCC(=O)Nc2ccc3nc(N4CCC(C)CC4)cc(C)c3c2)CC1 | · | 2% | 4% | 2% | 63% | 10%[59 µM]
CCCN(Cc1cc2ccc(C)cc2[nH]c1=O)C(=O)c1ccccn1 | ? | 22% | 3% | -20% | -14% | 32µM*
Cc1ccc(NC(=O)CSCc2cnn(-c3ccccc3)c2-n2cccc2)c(Cl)c1 | · | 9% | -2% | -6% | 22% | ?
COc1cc(/C=C2/NC(=O)N(Cc3ccccc3F)C2=O)cc(OC)c1O | -4% | 26% | 1% | -20% | 33% | 35µM*
CC1NC(=O)NC1CCCCCC(=O)Nc1ccc(F)cc1 (stereo not given) | -11% | -14% | -1% | 0.32µM* | ? | ?
CCCCc1cn([C@@H](CCCCN)C(=O)N2CCNCC2)nn1 | 21µM* | -22% | ? | 56µM* | 35% | -1%[12.7 µM]
CCOc1ccc(NC(=O)CN(c2ccc(CC)cc2)S(=O)(=O)c2c(C)noc2C)cc1 | · | -2% | -3% | -16% | 24% | 5%[59 µM]
COc1cccc(NS(=O)(=O)c2ccc3c(c2)[C@H]2C=CC[C@H]2[C@@H](c2ccccc2Cl)N3)c1 | · | 3% | 0% | -24% | 19% | ?
COc1ccc(-n2nnnc2SCC(=O)N2CCN(C(=O)c3ccco3)CC2)cc1OC | 19µM* | -23% | -8% | ? | -16% | -10%[59 µM]
CCCS(=O)(=O)N1CCN(C(=O)COc2ccccc2)CC1 | 3% | 2% | -1% | -1% | 18% | 27%
COC(=O)[C@H](C)NC(=O)Nc1ccc(S(N)(=O)=O)cc1 | -6% | -17% | 4% | -9% | 33% | 7%
COc1ccc(-c2n[nH]c(=S)n2/N=C/C=C\c2ccccc2OC)cc1 | -24% | -13% | -27% | 89µM* | 28% | ?
CC(C)c1ccc(S(=O)(=O)/N=C2/C=C(Sc3ncn[nH]3)C(=O)c3ccccc32)cc1 | 1.5µM* | 10µM* | 45µM* | 7.1µM* | 18µM* | 1.6µM*
